IDE cell inh – inhibitors of human insulin-degrading enzyme in cells. HEK cells, FAbetaB cleavage, fluorescence polarization. 0.41% of 320,000 active. inhibition, % at 5.59 µM. P14735;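 active = percent inhibition above the average of all tested compounds plus 3 SD, set per screening campaign, cut at about 16% in these data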;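 also: IDE supplied by intact live HEK cells; FP after avidin binding of uncleaved biotin substrate so inhibition keeps polarization high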
TLR9-MyD88 block – TLR9-MyD88 interaction inhibition | CHO BLA complementation TLR9-MyD88, CCF4 FRET ratio | Q9NR96+Q99836 | AID 504734 | inhibition, % at 4.98 µM | 0.21% of 340,000 active;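 active = inhibition above the mean over all tested compounds plus 3 SD, cut at about 21% in these data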
NOD2 RIPK2 PPI – blocks binding of human NOD2 to RIPK2. O43353. CHO BLA complementation NOD2-RIPK2, CCF4 ratio. inhibition, % at 4.98 µM. 0.38% of 360,000 active. AID 624267; in the data active = inhibition above about 21%
IDE act – IDE (human) activation, cell-based | AID 493087 | 0.073% of 340,000 active | P14735 | activation, % at 5.96 µM | HEK cells, FAbeta-B cleavage, fluorescence polarization; 0% vehicle, 100% cell-free pure enzyme wells;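 active = activation above the mean of all tested compounds plus 3 SD, set per screening campaign, cut at about 17% in these data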
TLR4-MyD88 BLA – inhibitors of human TLR4-MyD88 binding; 0.18% of 200,000 active; O00206+Q99836; AID 861; HeLa CL3-4 TLR4/MyD88 BLA complementation, FRET ratio; inhibition, % at 8.4 µM; in the data active = inhibition above about 25%
TLR9-MyD88 conf – confirmation of human TLR9-MyD88 binding inhibitors | 51% of 680 active | CHO TLR9/MyD88 BLA complementation, CCF4 FRET ratio | shares compounds with TLR9-MyD88 block | AID 540250 | inhibition, % at 4.98 µM;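 active = mean inhibition across three repeats above about 21% taken from the earlier screen, limit read from the data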;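 also: blue over green emission ratio reports constitutive TLR9 MyD88 association via BLA complementation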
Target sequence (Q9NR96 whole entry, looked up): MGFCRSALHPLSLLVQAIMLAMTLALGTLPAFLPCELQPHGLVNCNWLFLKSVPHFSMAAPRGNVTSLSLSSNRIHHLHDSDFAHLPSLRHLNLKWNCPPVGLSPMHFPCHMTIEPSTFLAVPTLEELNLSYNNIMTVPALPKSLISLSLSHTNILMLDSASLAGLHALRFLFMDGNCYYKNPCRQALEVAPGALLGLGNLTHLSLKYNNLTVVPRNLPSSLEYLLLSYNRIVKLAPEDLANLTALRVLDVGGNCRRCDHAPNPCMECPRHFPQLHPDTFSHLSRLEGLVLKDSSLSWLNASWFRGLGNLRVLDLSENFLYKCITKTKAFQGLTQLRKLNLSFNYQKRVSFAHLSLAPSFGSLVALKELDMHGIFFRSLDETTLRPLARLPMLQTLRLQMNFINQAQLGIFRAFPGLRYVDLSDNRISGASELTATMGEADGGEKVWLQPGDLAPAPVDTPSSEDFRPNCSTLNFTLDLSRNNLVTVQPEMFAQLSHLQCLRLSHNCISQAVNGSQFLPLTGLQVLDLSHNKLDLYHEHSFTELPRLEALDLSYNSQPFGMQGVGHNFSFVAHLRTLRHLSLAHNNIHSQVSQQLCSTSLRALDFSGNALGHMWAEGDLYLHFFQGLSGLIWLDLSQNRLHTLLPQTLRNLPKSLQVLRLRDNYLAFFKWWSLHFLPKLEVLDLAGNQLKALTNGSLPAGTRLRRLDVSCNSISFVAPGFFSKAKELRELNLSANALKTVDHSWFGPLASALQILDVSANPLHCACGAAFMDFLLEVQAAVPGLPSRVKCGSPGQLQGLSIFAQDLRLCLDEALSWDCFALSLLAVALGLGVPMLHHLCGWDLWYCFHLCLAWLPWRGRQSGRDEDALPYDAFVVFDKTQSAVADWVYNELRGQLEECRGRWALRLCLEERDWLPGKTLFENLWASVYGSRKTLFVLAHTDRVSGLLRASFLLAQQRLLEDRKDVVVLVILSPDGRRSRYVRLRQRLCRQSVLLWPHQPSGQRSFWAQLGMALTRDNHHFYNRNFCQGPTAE
BLA nonselective – counter-screen for TLR9-MyD88 inhibitors: non-selective beta-lactamase inhibitors. shares compounds with TLR9-MyD88 block. CHO-BLA cells, CCF4 FRET ratio, BLA reporter. inhibition, % at 4.98 µM. 7% of 680 active. AID 540251;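 active = mean inhibition above a 50% cutoff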;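 also: counterscreen of TLR9-MyD88 hits on CMV-driven BLA in CHO-K1 cells; higher means less blue over green ratio so more BLA blockade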
TLR9 CHO tox – counter-screen for TLR9-MyD88 inhibitors: cytotoxicity in CHO cells; AID 588336; inhibition, % at 4.98 µM; luminescence; shares compounds with TLR9-MyD88 block; 39% of 680 active; in the data active = inhibition above about 11%
Hits are given with their value; 0 = inactive; - = not tested or not shown. Only some compounds are listed: those with a hit (about 0.86% of all), similar ones and a draw of the others.

SMILES	IDE cell inh	TLR9-MyD88 block	NOD2 RIPK2 PPI	IDE act	TLR4-MyD88 BLA	TLR9-MyD88 conf	BLA nonselective	TLR9 CHO tox
CCOC(=O)c1ccc(Cl)c(NC(=O)c2ccc(-c3ccccc3)cc2)c1	0	0	0	0	0	-	-	-
C#CCOCCOCCOCCNc1nc(N2CCN(C(=O)[C@H]([C@@H](C)CC)n3cc([C@@H](N)Cc4ccc(O)cc4)nn3)CC2)nc(N2CCN(C(=O)[C@H](Cc3ccc(O)cc3)n3cc([C@@H](N)C(C)CC)nn3)CC2)n1 (stereo partly drawn)	0	0	0	0	0	-	-	-
COc1ccccc1N1CCN(C(=O)Nc2cccc(Cl)c2)CC1	0	0	0	0	0	-	-	-
COC(=O)CSc1nc(N)c2c3c(sc2n1)C(c1ccccc1)SC(c1ccccc1)C3 (stereo not drawn)	0	26	0	0	0	0	0	0
O=C1c2ccc([N+](=O)[O-])cc2C(=O)N1c1ccc(Cl)cn1	0	0	0	0	0	-	-	-
COc1ccc(-c2cc(C(=O)NCc3ccco3)c3ccccc3n2)c(OC)c1	0	33	0	0	-	0	0	0
COc1ccccc1NS(=O)(=O)NC(=O)c1c(C)[nH]c2ccccc12	0	21	0	0	-	0	0	0
CCOC(=O)COc1ccc2c(C#N)c3ccccn3c2c1	-	26	0	0	0	0	0	0
Cc1ccc(N2C(=O)NC(NS(=O)(=O)c3ccc(C)cc3)(C(F)(F)F)C2=O)cc1 (stereo not drawn)	0	21	0	0	-	0	0	0
O=[N+]([O-])c1ccc(Sc2cc[n+]([O-])c3ccccc23)c([N+](=O)[O-])c1	0	32	0	0	-	24	0	30
Cc1ccc(C)c2nc3sc(C(=O)N4CCOCC4)c(N)c3cc12	0	22	0	0	0	0	0	26
CS(=O)(=O)c1sc2nc(-c3cccs3)cc(-c3ccccc3)c2c1N	0	25	0	0	0	0	0	0
COc1cc(CN2CCC(C(=O)NC3CCCC3)CC2)cc(OC)c1O	0	0	0	0	0	-	-	-
O=Nc1c(O)n(Cc2cccc(C(F)(F)F)c2)c2ccccc12	0	33	0	0	0	0	0	0
CN(C)c1ccc(C(=O)/C=C/c2ccc(Br)cc2)cc1	0	0	0	0	0	-	-	-
O=C(OCn1ncc(Cl)c(Cl)c1=O)c1cccc(C(F)(F)F)c1	0	30.3	48.4	0	0	24.4	0	97.2
COc1ccc(NC(=O)Nc2ccc(OCc3ccccc3)cc2)cn1	-	0	0	0	-	-	-	-
Cc1cccc2cc3c(N)c(C(=O)N4CCc5ccccc54)sc3nc12	0	22	0	0	0	0	0	18
COc1nc(Cl)cn(-c2ccc(C)cc2)c1=O	0	0	0	0	0	-	-	-
O=C(NNc1ncnc2c1cnn2-c1cccc(Cl)c1)c1ccco1	0	0	0	0	-	-	-	-
Cc1ccc(Cl)c(NC(=O)COC(=O)c2ccccc2C(=O)c2ccc(Cl)c([N+](=O)[O-])c2)c1Cl	0	27	0	0	0	29	0	15
Cc1c(CN2CCC(CO)(CCOc3ccccc3)CC2)c(=O)n(-c2ccccc2)n1C	0	34	0	0	0	0	0	0
CN1C(=CC=C2C=C(I)C(=O)C(I)=C2)C(C)(C)c2ccccc21	-	0	0	0	-	-	-	-
COc1ccc(C2=CC(c3ccco3)n3ncnc3N2)cc1 (stereo not drawn)	-	28	21	0	0	0	0	0
Cc1c(O)ccc2c(CN3CCN(CCO)CC3)cc(=O)oc12	0	27	0	0	0	0	0	0
SMILES	IDE cell inh	TLR9-MyD88 block	NOD2 RIPK2 PPI	IDE act	TLR4-MyD88 BLA	TLR9-MyD88 conf	BLA nonselective	TLR9 CHO tox
NS(=O)(=O)c1ccc(CCNc2nn3c(-c4ccc(F)c(Cl)c4)cnc3s2)cc1	-	-	0	-	-	-	-	-
COC(=O)c1ccc(Cn2c(O)c(N=O)c3ccccc32)o1	0	26	0	0	0	0	0	0
COc1cc(C(=O)NC2CCN(Cc3ccccc3)CC2)cc(Cl)c1OC	0	26	0	0	-	0	0	0
COC(=O)CCn1[nH]c(=O)c2ccccc2c1=O	0	0	0	0	0	-	-	-
O=C1c2ccccc2S(=O)(=O)N1CCOc1ccc(F)cc1	0	0	0	0	0	-	-	-
COC(=O)c1ccc(NC(=O)c2cccc(N3C(=O)C4C5C=CC(C6CC56)C4C3=O)c2)cc1 (stereo not drawn)	0	0	0	0	-	-	-	-
COC(=O)c1ccc(Oc2nc(N3CCCCC3)nc(N3CCOCC3)n2)cc1	0	0	0	0	0	-	-	-
O=c1ccnc(SCc2ccccc2Cl)[nH]1	0	0	0	0	0	-	-	-
COc1ccc(OCC(=O)NC(=S)Nc2ccc(S(=O)(=O)Nc3cc(C)on3)cc2)cc1	0	0	0	0	-	-	-	-
N#CC1=C(S)N=C(N)C(c2nc(-c3ccccc3)cs2)C12CCCCC2 (stereo not drawn)	0	0	0	0	0	-	-	-
CCOc1cc(C2NN=C(c3ccc(C)cc3)S2)ccc1O (stereo not drawn)	0	21	0	0	0	0	0	0
NCCCNC(=O)Cn1c(=O)c2c3c(sc2n(Cc2ccccc2)c1=O)CCCC3	-	0	0	0	-	-	-	-
CC(NC(=O)/C(C#N)=C/c1ccc(C(=O)O)cc1)c1ccccc1 (stereo not drawn)	0	0	0	0	-	-	-	-
CCCCCCN1CCN(C2CN(CCCC)S(=O)(=O)C2)CC1 (stereo not drawn)	-	-	0	-	-	-	-	-
COc1cccc(NC(=S)N/N=C2\CC3CCC2(C)C3(C)C)c1 (stereo not drawn)	0	0	0	0	0	-	-	-
O=C(CSc1nc(O)cc(=O)n1-c1ccccc1)NCc1ccccc1	0	21	0	0	0	0	0	0
CCOc1ccccc1CNC(=O)c1ccc(Sc2ccc(Cl)cc2)c(NC(C)=O)c1	0	0	0	0	0	-	-	-
COc1ccc(/C=C/C(=O)NC(=S)Nc2ccc(S(=O)(=O)Nc3ccc(OC)nn3)cc2)cc1	0	26.9	0	0	0	0	0	0
Cc1cc2ccccc2n1CCNC(=O)C(C)Oc1ccccc1 (stereo not drawn)	0	0	0	0	0	-	-	-
Cc1[nH]n(-c2ccccc2)c(=O)c1C=NCC1CCCO1 (stereo not drawn)	0	26	0	0	0	0	0	0
O=C(NCc1cccc(F)c1)c1cccc2c1C(=O)c1ccc(N3CCC(Cc4ccccc4)CC3)cc1S2(=O)=O	0	50	21	0	-	44	0	0
COc1cc(/C=C/C(=O)O)cc(S(=O)(=O)NCc2ccc3c(c2)OCO3)c1OC	0	21	0	0	0	0	0	0
COc1ccc(-c2cc(C(F)(F)F)c3c(N)c(C(=O)NCCSC)sc3n2)cc1	0	22	0	0	-	74	73	14
CN(C)c1ccc(NC2=C(Cl)C(=O)c3ccccc3C2=O)cc1	0	25	0	0	0	23	0	19
